Screens (PubChem)
Shown are actives, neighbours in structure and some others; about 2.2% of the full set was active somewhere.
miR-21 act – qHTS Assay for Modulators of miRNAs and/orActivators of miR-21 | 340,000 tested, under 10 active | Potency, µM (series often up to 38.3 µM), for inactives: at the highest dose activity change, positive = activation, usual class: activators | HeLa miR-21 FLuc reporter, luciferase, 48 h;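 further: % of control where 0% means no effect; miR-21 action dims this reporter so a rising signal means less miR-21 action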
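Using DMEM plus 10% FBS, HeLa miR-21-FLuc cells are incubated with test compounds (final up to about 40uM) for 48 hours; firefly luciferase signal is then imaged following reagent-mediated lysis.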
B2AR arrestin – qHTS assay of beta-arrestin-biased ligands of beta2-adrenergic receptor. Beta-2 adrenergic receptor (Homo sapiens), P07550. AID 492947, 2010. hit rate 0.02% among 330,000. Potency, µM (top dose mostly 46.1 µM), for the others: at the highest dose activation, usual class: activators. beta-arrestin recruitment to beta2AR, cell-based reporter;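 further: potency means the concentration at half of the fitted maximal effect; 0% = DMSO controls and full agonism = EC100 isoproterenol or metaproterenol; nearly all actives have a fitted effect of over 65% in size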
Target sequence (P07550 whole entry, looked up): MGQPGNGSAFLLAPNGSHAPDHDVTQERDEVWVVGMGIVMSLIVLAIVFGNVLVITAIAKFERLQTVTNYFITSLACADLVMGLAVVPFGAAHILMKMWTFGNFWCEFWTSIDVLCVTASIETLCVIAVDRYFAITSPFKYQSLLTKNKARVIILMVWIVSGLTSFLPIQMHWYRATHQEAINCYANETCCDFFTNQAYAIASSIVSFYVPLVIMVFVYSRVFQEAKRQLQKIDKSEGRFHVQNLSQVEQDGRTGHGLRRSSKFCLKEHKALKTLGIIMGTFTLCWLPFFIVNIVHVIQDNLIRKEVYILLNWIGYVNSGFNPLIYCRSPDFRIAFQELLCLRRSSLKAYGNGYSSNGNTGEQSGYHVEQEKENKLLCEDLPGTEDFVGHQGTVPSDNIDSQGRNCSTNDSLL
Nrf2 ARE act – qHTS of Nrf2 Activators; AREc32 ARE-luciferase reporter (MCF7-derived line), luminescence, 24 h; Potency, µM (series often up to 46.1 µM), inactives show top-dose activation, most hits filed as activators; hit rate 0.31% among 410,000; AID 624171, 2012; further: potency means the concentration at half of the fitted maximal effect; % of control where 0% means no effect; nearly all actives have a fitted effect of over 65% in size
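Each well held 1000 AREc32 cells, which were incubated with compound for 24 hr at 37 deg C after overnight attachment, and ARE reporter activity was quantified by firefly luciferase luminescence.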
Nrf2 inh – Nrf2 qHTS screen for inhibitors; A549 ARE-Fluc reporter, luciferase luminescence, 18-24 h; Potency, µM (doses to about 46 µM), for inactives: top-dose activity change, negative = inhibition, most hits filed as inhibitors; hit rate 2.1% among 360,000; AID 504444, 2011; further: potency means the concentration at half of the fitted maximal effect; on the % scale 0 is the no-effect control and ±100 the full control effect; nearly all actives have a fitted effect of over 60% in size
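Reporter: ARE-Fluc in A549. Exposure: 18-24 h, 37 °C, 5% CO2, 5% FBS OPTI-MEM. Readouts: fluorescent cytotoxicity (CellTiter-Fluor), then luminescent Nrf2 signal after BugLite.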
A549 viability – Nrf2 qHTS screen for inhibitors: counterscreen for cytotoxicity | A549 ARE-Fluc cells, CellTiter-Fluor viability, 18-24 h | Potency, µM (top dose mostly 46 µM), for inactives: top-dose activity change, negative = cytotoxicity, actives largely listed as inhibitors | hit rate 0.16% among 390,000 | AID 504648, 2011; further: potency means the concentration at half of the fitted maximal effect; on the % scale 0 is the no-effect control and ±100 the full control effect
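Cytotoxicity counterscreen: CellTiter-Fluor fluorescence was measured in A549 ARE_Fluc cells after 18-24 h of compound exposure in a concentration series. The subsequent BugLite luminescent read reports ARE-luciferase activity.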
An asterisk follows results filed as active; u = inconclusive; x = not tested or not shown; [ ] = remark or other dose. The call rests on the fitted dose curve; in most records, active means well fitted curve in the direction sought with a large enough effect; inconclusive means small, poorly fitted or top-dose-only effect, or another doubt; inactive means no such curve, though single readings can be large; an effect the other way counts as inactive or inconclusive.

SMILES	miR-21 act	B2AR arrestin	Nrf2 ARE act	Nrf2 inh	A549 viability
COc1ccc(CCNc2nc(-c3cccnc3)cs2)cc1OC	-3.0%	0.0%	-0.4%	23.1µM*	-6.2%
Cc1cccc(NC(=O)c2ccc(-c3nc(CSc4ccccc4)c(C)o3)cc2)c1C	15.1%	x	-1.0%	13µM*	0.4%
O=C1c2ccccc2C(=O)c2c(Nc3ccc(CCO)cc3)ccc(O)c21	1.8%	0.4%	3.98µM*	u	u
O=C(Nc1cccc(S(=O)(=O)NC2=NCCC2)c1)c1cc(-c2ccco2)nc2ccccc12	-1.7%	8.5%	10µM*	2.8%	u
CCOC(=O)Cc1csc(/N=C/c2c(O)n(-c3ccccc3C(F)(F)F)c(=O)c3ccccc23)n1	-0.9%	-0.6%	-0.8%	13µM*	-20.2%
Cc1ccc(CNC(=O)c2cc3c(s2)-c2ccc(Cl)cc2SC3)cc1	0.9%	x	-0.1%	u	2.2%
CCCCC1C(=O)N(c2ccccc2)N(c2ccc(O)cc2)C1=O (stereo unspecified)	x	0.0%	u	25.9µM*	u
CCOC(=O)c1sc(N2C(=O)C(O)=C(C(=O)c3ccc(C)o3)C2c2ccc(OC)c(OC)c2)nc1C (stereo unspecified)	-5.3%	0.6%	0.1%	u	u
COC(=O)c1c(C)[nH]c(C(=O)OCC(=O)c2c(N)n(CC(C)C)c(=O)n(C)c2=O)c1C	x	0.5%	5.1%	14.6µM*	-14.0%
Cn1nc(-c2ccncc2)nc2c(=O)n(C)c(=O)nc1-2	x	x	x	2.31µM*	2.91µM*
CCOc1cc(C2Nc3ccccc3C(=O)N2Cc2ccco2)ccc1OCc1ccccc1Cl (stereo unspecified)	x	x	x	u	-0.2%
Cc1c(Cl)cccc1NC(=O)CSc1nc2ncccc2o1	-22.9%	x	2.8%	5.9%	9.5%
CC(=O)OCC(=O)[C@@]12OC3(CCCC3)O[C@@H]1C[C@H]1[C@@H]3CCC4=CC(=O)C=C[C@]4(C)[C@@]3(F)[C@@H](O)C[C@@]12C	-34.4%	1.3%	6.1%	u	-6.2%
Cc1ccc(-n2nc(C(=O)N(C)Cc3ccccc3)c3c4ccccc4n(C)c3c2=O)cc1	2.8%	x	0.4%	8.1%[9.27 µM]	2.8%
COc1ccc(NC(=O)c2ccc(-c3nc(CSc4ccccc4)c(C)o3)cc2)cc1OC	17.4%	x	3.8%	u	-14.7%
COc1ccc(CCNC(=O)/C=C\c2ccccc2)cc1OC	-27.4%	-0.5%	-0.8%	-15.9%	-3.4%
Cc1ccc(-c2c(C(=O)N3CCN(c4cc(Cl)ccc4C)CC3)oc(=O)c3ccccc23)cc1	-3.5%	x	-0.4%	9.0%	0.0%
N#CC(c1ccccc1)c1ccc2c(C(F)(F)F)cc(C(F)(F)F)nc2n1 (stereo unspecified)	u	0.3%	u	25.9µM*	u
CC(C)(C)OC(=O)N1CCC(c2c(C(=O)Nc3ccc4c(c3)OCCO4)cnn2-c2ccc(F)cc2F)CC1	-1.3%	x	0.1%	-10.7%	u
COc1cc(OC)c(N(C)C(=O)c2nn(C)c3c2CSc2ccccc2-3)cc1Cl	-1.3%	x	4.0%	23.1%	0.3%
CNc1c(C(=O)O)ccc2c1C(=O)c1ccccc1C2=O	-0.1%	-0.5%	-0.6%	u	18.4µM*
COc1ccc2cc(/C=C/C(=O)N3CCN(CC(=O)N4CCCCCC4)CC3)ccc2c1	-17.4%	0.9%	4.8%	20.6µM*	-15.3%
CCCCN(CC)C(=O)CSc1nc2n[nH]c(C)c2c(=N)n1-c1ccc(CC)cc1	28.9%	x	-2.9%	x	-19.1%
O=C(CSc1ccc(-c2ccco2)nn1)N1CCCC1	-3.5%	3.1%	10µM*	13.6%	-7.8%
CCOc1ccc(NC(=O)C(=O)NCC(c2cccnc2)N2CCc3ccccc32)cc1 (stereo unspecified)	-10.5%	x	-0.9%	u	-4.8%
SMILES	miR-21 act	B2AR arrestin	Nrf2 ARE act	Nrf2 inh	A549 viability
N#Cc1nc(-c2cccc3ccccc23)oc1NCC#CCOC(=O)c1cccs1	x	0.2%	x	x	x
Cc1ccc(Nc2nc(NCc3ccco3)nc3nccnc23)cc1	x	x	x	0.6%	4.7%
Cc1cccc(C(=O)OCC(=O)c2c(N)n(CC(C)C)c(=O)n(C)c2=O)c1[N+](=O)[O-]	x	-0.1%	0.3%	u	-14.6%
O=C(Nc1ccc(F)cc1)Nc1ccc2snnc2c1	26.7%	x	0.3%	23.1µM*	-23.5%
CCc1c(C)sc2c1CCN(Cc1ccccc1F)C2c1ccccc1 (stereo unspecified)	u	x	-2.6%	x	u
CCOC(=O)C1CCN(c2ncnc3c2cnn3-c2ccc(Cl)cc2)CC1	-0.7%	-0.7%	-1.7%	2.91µM*	-0.5%
COc1ccc(CCN(C)C(=O)c2cc(S(=O)(=O)N3CCCCC3)ccc2Cl)cc1OC	x	-0.1%	0.8%	16.4µM*	-11.1%
O=C(Nc1ncc2c(n1)-c1ccccc1CC2)c1ccccc1	-17.4%	-0.1%	7.94µM*	6.0%	-2.8%
COc1ccc2c(c1)-c1nc(NC(=O)c3ccc(OC)c(Br)c3)sc1CC2	3.1%	x	-0.4%	-11.6%	0.7%
CCOc1ccc(NC(=O)CN(C)C(=O)CCCOc2ccc(Cl)c(C)c2)cc1OCC	11.6%	-0.2%	2.9%	20.6µM*	u
COC(=O)c1ccccc1NC(=O)Cn1ncc2c(C)n(Cc3ccc(F)cc3)c(C)c2c1=O	0.2%	x	-0.3%	u	-17.9%
CN(c1cccc(NC(=O)CN(c2ccc(F)cc2)S(C)(=O)=O)c1)S(C)(=O)=O	0.1%	0.4%	0.2%	-22.5%	6.3%
CC1CCCN(C(=O)c2ccc([N+](=O)[O-])o2)C1 (stereo unspecified)	11.6%	-0.6%	u	-12.0%	3.4%
O=C(Nc1cc2nn(-c3ccccc3)nc2cc1Cl)c1ccco1	-32.4%	-0.5%	1µM*	x	0.6%
Cc1cccc(N2CCN(C(=O)C3CCN(S(=O)(=O)N4CCOCC4)CC3)CC2)c1C	11.5%	-0.1%	4.2%	20.6µM*	1.6%
COC(=O)c1ccsc1NC(=O)CCS(=O)(=O)c1ccccc1	7.4%	-0.7%	12.6µM*	-14.6%	-3.0%
COc1ccc(-c2nc3cccc(C)n3c2Nc2ccc(C)cc2)cc1	x	x	x	-6.4%	-4.4%
Nc1ncccc1OCc1cccc(C(F)(F)F)c1	-1.0%	-0.1%	0.2%	16.4µM*	u
CN(C)C(=O)c1ccc(NC(=O)c2cc(-c3ccco3)nc3ccccc23)cc1	0.1%	0.0%	11.2µM*	9.7%	-3.8%
CCN(CC)c1ccc(/C=N/NC(=O)CNC(=O)C2COc3ccccc3O2)c(O)c1 (stereo unspecified)	14.8%	0.0%	0.2%	23.1µM*	-14.2%
CN(C)c1ccc(C(=O)N/N=C/c2cc(Br)cc(Br)c2O)cc1	-2.1%	0.1%	-0.8%	13µM*	-12.5%
